Legend:
Test in all cases: DAPPL (digital affinity profiling via proximity ligation, sequencing); 10 mM Tris-HCl pH 7.5, 50 mM NaCl, 1 mM DTT, 4% glycerol, room temperature, 30 min; GST-TFs on glutathione beads, 16-mer random dsDNA library, 0.1% formaldehyde crosslink after washing; high values mean tight binding
Conditions in all cases: protein: recombinant; tags: N-terminal GST; dsDNA, one strand shown
ERF = molecular target: T1, ERF (Homo sapiens, UniProt P50548 1-548)
T1 sequence: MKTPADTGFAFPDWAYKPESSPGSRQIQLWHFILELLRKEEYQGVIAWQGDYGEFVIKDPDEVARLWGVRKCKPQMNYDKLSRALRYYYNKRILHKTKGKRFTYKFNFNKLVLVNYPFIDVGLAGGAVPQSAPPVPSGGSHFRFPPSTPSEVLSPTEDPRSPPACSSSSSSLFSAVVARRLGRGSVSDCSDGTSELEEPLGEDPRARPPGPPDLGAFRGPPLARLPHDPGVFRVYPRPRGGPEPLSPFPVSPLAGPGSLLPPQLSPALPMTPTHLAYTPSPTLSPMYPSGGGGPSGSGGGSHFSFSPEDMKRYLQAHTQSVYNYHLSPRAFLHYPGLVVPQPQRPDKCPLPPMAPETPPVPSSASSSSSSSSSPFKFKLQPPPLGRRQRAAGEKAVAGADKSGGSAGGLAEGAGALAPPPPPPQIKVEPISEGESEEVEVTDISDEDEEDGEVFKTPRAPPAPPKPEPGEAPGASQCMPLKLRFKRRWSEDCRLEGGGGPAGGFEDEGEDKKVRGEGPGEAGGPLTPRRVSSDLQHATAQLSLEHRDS
Procedure, shortened: (§1)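 Human transcription factors fused to GST were expressed in yeast, captured on glutathione beads, given DNA barcodes and pooled with a GST-only negative control. Pools were incubated with 200 nmole of a 16-mer random double-stranded DNA library in Tris/NaCl/DTT/glycerol buffer at room temperature for 30 min. They were then washed, crosslinked with 0.1% formaldehyde, proximity-ligated (BsaI/T4 ligase, 1 h, 37 °C), PCR-amplified and sequenced on an Illumina NextSeq500. Binding signal is each 6-mer's read frequency for a factor divided by its frequency for the GST control.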

ETV3L = molecular target: T2, ETV3L (Homo sapiens, UniProt Q6ZN32 1-361)
T2 sequence: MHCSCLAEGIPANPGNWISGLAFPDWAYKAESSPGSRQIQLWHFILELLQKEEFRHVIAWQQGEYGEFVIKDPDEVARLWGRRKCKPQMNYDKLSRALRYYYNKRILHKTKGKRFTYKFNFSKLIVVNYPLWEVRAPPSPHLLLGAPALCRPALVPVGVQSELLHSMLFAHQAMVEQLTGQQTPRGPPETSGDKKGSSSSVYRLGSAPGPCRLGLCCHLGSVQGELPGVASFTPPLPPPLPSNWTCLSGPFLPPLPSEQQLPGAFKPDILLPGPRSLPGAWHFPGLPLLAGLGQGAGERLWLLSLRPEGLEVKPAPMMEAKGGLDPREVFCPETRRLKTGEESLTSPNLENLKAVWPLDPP
Procedure, shortened: as §1

ETS2 = molecular target: T3, ETS2 (Homo sapiens, UniProt P15036 1-469)
T3 sequence: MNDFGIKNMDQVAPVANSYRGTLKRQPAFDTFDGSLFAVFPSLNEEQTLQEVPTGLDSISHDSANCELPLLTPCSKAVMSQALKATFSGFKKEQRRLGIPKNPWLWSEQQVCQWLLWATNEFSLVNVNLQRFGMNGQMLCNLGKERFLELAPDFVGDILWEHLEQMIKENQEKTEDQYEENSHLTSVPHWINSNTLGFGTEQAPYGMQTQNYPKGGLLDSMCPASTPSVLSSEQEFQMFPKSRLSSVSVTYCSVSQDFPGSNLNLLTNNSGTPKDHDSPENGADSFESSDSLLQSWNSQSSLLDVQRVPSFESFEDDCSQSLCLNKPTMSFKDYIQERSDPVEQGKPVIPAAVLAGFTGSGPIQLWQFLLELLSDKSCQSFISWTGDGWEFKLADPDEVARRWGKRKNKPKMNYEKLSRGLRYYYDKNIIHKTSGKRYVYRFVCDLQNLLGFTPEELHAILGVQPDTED
Procedure, shortened: as §1

SPDEF = molecular target: T4, SPDEF (Homo sapiens, UniProt O95238 1-335)
T4 sequence: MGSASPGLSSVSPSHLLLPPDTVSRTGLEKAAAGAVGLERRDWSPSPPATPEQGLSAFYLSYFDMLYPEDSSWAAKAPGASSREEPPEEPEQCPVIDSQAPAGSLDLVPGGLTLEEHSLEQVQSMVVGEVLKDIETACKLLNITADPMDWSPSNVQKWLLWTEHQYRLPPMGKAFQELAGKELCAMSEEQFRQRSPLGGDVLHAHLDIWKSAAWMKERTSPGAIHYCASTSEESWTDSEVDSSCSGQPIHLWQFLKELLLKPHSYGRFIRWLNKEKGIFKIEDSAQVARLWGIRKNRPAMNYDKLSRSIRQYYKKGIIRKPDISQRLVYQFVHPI
Procedure, shortened: as §1

ETV7 = molecular target: T5, ETV7 (Homo sapiens, UniProt Q9Y603 1-341)
T5 sequence: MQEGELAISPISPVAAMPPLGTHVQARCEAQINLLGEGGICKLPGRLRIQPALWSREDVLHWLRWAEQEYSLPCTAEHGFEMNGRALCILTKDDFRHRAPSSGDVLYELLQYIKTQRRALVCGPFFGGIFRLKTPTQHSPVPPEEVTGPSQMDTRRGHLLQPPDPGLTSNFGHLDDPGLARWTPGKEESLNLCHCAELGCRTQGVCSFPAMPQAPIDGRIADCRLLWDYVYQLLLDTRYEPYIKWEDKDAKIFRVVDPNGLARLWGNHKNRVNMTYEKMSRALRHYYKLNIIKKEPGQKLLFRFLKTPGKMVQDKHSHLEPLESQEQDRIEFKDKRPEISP
Procedure, shortened: as §1

ELF5 = molecular target: T6, ELF5 (Homo sapiens, UniProt Q9UKW6-2 1-255)
T6 sequence: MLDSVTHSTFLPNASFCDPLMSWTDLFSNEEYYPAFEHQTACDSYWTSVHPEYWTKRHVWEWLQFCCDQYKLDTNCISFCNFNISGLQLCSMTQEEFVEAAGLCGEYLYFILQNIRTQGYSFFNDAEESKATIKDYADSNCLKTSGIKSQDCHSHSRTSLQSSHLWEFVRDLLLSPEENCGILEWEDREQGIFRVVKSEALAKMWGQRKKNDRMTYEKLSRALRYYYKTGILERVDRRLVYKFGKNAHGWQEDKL
Procedure, shortened: as §1

ETV3 = molecular target: T7, ETV3 (Homo sapiens, UniProt P41162-2 1-143)
T7 sequence: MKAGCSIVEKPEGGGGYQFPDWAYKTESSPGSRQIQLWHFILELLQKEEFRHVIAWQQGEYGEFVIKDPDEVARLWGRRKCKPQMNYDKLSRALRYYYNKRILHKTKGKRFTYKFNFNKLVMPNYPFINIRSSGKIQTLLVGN
Procedure, shortened: as §1

ETV6 = ETV6 (Homo sapiens, UniProt P41212 1-452)
Procedure, shortened: as §1

ETV6, sequence (P41212 whole entry): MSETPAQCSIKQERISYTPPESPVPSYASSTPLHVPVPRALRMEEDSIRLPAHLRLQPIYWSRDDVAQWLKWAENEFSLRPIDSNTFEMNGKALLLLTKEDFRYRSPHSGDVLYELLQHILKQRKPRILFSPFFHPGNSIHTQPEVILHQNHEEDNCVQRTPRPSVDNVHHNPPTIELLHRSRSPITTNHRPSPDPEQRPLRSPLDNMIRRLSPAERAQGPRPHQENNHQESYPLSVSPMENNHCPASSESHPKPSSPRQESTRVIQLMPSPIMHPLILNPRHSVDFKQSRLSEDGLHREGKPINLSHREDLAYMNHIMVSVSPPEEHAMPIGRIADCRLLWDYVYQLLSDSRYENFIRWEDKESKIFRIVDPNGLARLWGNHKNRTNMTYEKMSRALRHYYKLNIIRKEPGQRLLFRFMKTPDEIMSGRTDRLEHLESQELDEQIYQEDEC

Sequence | binding signal (ERF) | binding signal (ETV3L) | binding signal (ETS2) | binding signal (SPDEF) | binding signal (ETV7) | binding signal (ELF5) | binding signal (ETV3) | binding signal (ETV6)
CTATAA | 1.29 fold enrichment (6-mer frequency, TF over GST control) | 1.14 fold enrichment (6-mer frequency, TF over GST control) | 1.28 fold enrichment (6-mer frequency, TF over GST control) | 1.34 fold enrichment (6-mer frequency, TF over GST control) | 1.22 fold enrichment (6-mer frequency, TF over GST control) | 1.2 fold enrichment (6-mer frequency, TF over GST control) | 1.14 fold enrichment (6-mer frequency, TF over GST control) | 1.16 fold enrichment (6-mer frequency, TF over GST control)
TTTACC | 1.21 fold enrichment (6-mer frequency, TF over GST control) | 1.1 fold enrichment (6-mer frequency, TF over GST control) | 1.28 fold enrichment (6-mer frequency, TF over GST control) | 1.26 fold enrichment (6-mer frequency, TF over GST control) | 1.45 fold enrichment (6-mer frequency, TF over GST control) | 1.2 fold enrichment (6-mer frequency, TF over GST control) | 1.36 fold enrichment (6-mer frequency, TF over GST control) | 1.26 fold enrichment (6-mer frequency, TF over GST control)
CGGAAA | 1.77 fold enrichment (6-mer frequency, TF over GST control) | 2.05 fold enrichment (6-mer frequency, TF over GST control) | 2.07 fold enrichment (6-mer frequency, TF over GST control) | 2.03 fold enrichment (6-mer frequency, TF over GST control) | 1.97 fold enrichment (6-mer frequency, TF over GST control) | 2.58 fold enrichment (6-mer frequency, TF over GST control) | 2.26 fold enrichment (6-mer frequency, TF over GST control) | 2.53 fold enrichment (6-mer frequency, TF over GST control)
TATTGC | 1.31 fold enrichment (6-mer frequency, TF over GST control) | 1.4 fold enrichment (6-mer frequency, TF over GST control) | 1.36 fold enrichment (6-mer frequency, TF over GST control) | 1.31 fold enrichment (6-mer frequency, TF over GST control) | 1.36 fold enrichment (6-mer frequency, TF over GST control) | 1.27 fold enrichment (6-mer frequency, TF over GST control) | 1.41 fold enrichment (6-mer frequency, TF over GST control) | 1.38 fold enrichment (6-mer frequency, TF over GST control)
CGTCTT | 1.24 fold enrichment (6-mer frequency, TF over GST control) | 1.4 fold enrichment (6-mer frequency, TF over GST control) | 1.4 fold enrichment (6-mer frequency, TF over GST control) | 1.48 fold enrichment (6-mer frequency, TF over GST control) | 1.41 fold enrichment (6-mer frequency, TF over GST control) | 1.5 fold enrichment (6-mer frequency, TF over GST control) | 1.44 fold enrichment (6-mer frequency, TF over GST control) | 1.5 fold enrichment (6-mer frequency, TF over GST control)
CTGGCA | 1.28 fold enrichment (6-mer frequency, TF over GST control) | 1.27 fold enrichment (6-mer frequency, TF over GST control) | 1.25 fold enrichment (6-mer frequency, TF over GST control) | 1.13 fold enrichment (6-mer frequency, TF over GST control) | 1.4 fold enrichment (6-mer frequency, TF over GST control) | 1.19 fold enrichment (6-mer frequency, TF over GST control) | 1.2 fold enrichment (6-mer frequency, TF over GST control) | 1.28 fold enrichment (6-mer frequency, TF over GST control)
CTGCAC | 1.11 fold enrichment (6-mer frequency, TF over GST control) | 1.16 fold enrichment (6-mer frequency, TF over GST control) | 1.12 fold enrichment (6-mer frequency, TF over GST control) | 1.17 fold enrichment (6-mer frequency, TF over GST control) | 1.05 fold enrichment (6-mer frequency, TF over GST control) | 1.1 fold enrichment (6-mer frequency, TF over GST control) | 1.23 fold enrichment (6-mer frequency, TF over GST control) | 1.24 fold enrichment (6-mer frequency, TF over GST control)
CAACTG | 1.18 fold enrichment (6-mer frequency, TF over GST control) | 1.17 fold enrichment (6-mer frequency, TF over GST control) | 1.13 fold enrichment (6-mer frequency, TF over GST control) | 1.08 fold enrichment (6-mer frequency, TF over GST control) | 1.06 fold enrichment (6-mer frequency, TF over GST control) | 1.08 fold enrichment (6-mer frequency, TF over GST control) | 1.16 fold enrichment (6-mer frequency, TF over GST control) | 1.12 fold enrichment (6-mer frequency, TF over GST control)
TCATGC | 1.13 fold enrichment (6-mer frequency, TF over GST control) | 1.12 fold enrichment (6-mer frequency, TF over GST control) | 1.13 fold enrichment (6-mer frequency, TF over GST control) | 1.18 fold enrichment (6-mer frequency, TF over GST control) | 1.17 fold enrichment (6-mer frequency, TF over GST control) | 1.07 fold enrichment (6-mer frequency, TF over GST control) | 1.18 fold enrichment (6-mer frequency, TF over GST control) | 1.11 fold enrichment (6-mer frequency, TF over GST control)
CGGCAT | 1.09 fold enrichment (6-mer frequency, TF over GST control) | 1.23 fold enrichment (6-mer frequency, TF over GST control) | 1.17 fold enrichment (6-mer frequency, TF over GST control) | 1.22 fold enrichment (6-mer frequency, TF over GST control) | 1.07 fold enrichment (6-mer frequency, TF over GST control) | 1.07 fold enrichment (6-mer frequency, TF over GST control) | 1.19 fold enrichment (6-mer frequency, TF over GST control) | 1.21 fold enrichment (6-mer frequency, TF over GST control)
TAATGT | 1.06 fold enrichment (6-mer frequency, TF over GST control) | 1.11 fold enrichment (6-mer frequency, TF over GST control) | 1.09 fold enrichment (6-mer frequency, TF over GST control) | 1.12 fold enrichment (6-mer frequency, TF over GST control) | 1.19 fold enrichment (6-mer frequency, TF over GST control) | 1.07 fold enrichment (6-mer frequency, TF over GST control) | 1.05 fold enrichment (6-mer frequency, TF over GST control) | 1.09 fold enrichment (6-mer frequency, TF over GST control)
CACCAC | 1.14 fold enrichment (6-mer frequency, TF over GST control) | 1.19 fold enrichment (6-mer frequency, TF over GST control) | 1.15 fold enrichment (6-mer frequency, TF over GST control) | 1.16 fold enrichment (6-mer frequency, TF over GST control) | 1.04 fold enrichment (6-mer frequency, TF over GST control) | 1.11 fold enrichment (6-mer frequency, TF over GST control) | 1.11 fold enrichment (6-mer frequency, TF over GST control) | 1.14 fold enrichment (6-mer frequency, TF over GST control)
ACCTCA | 1.23 fold enrichment (6-mer frequency, TF over GST control) | 1.29 fold enrichment (6-mer frequency, TF over GST control) | 1.21 fold enrichment (6-mer frequency, TF over GST control) | 1.09 fold enrichment (6-mer frequency, TF over GST control) | 1.04 fold enrichment (6-mer frequency, TF over GST control) | 1.11 fold enrichment (6-mer frequency, TF over GST control) | 1.18 fold enrichment (6-mer frequency, TF over GST control) | 1.17 fold enrichment (6-mer frequency, TF over GST control)
TTGTCC | 1.35 fold enrichment (6-mer frequency, TF over GST control) | 1.43 fold enrichment (6-mer frequency, TF over GST control) | 1.38 fold enrichment (6-mer frequency, TF over GST control) | 1.45 fold enrichment (6-mer frequency, TF over GST control) | 1.25 fold enrichment (6-mer frequency, TF over GST control) | 1.39 fold enrichment (6-mer frequency, TF over GST control) | 1.36 fold enrichment (6-mer frequency, TF over GST control) | 1.32 fold enrichment (6-mer frequency, TF over GST control)
CTGACC | 1.34 fold enrichment (6-mer frequency, TF over GST control) | 1.27 fold enrichment (6-mer frequency, TF over GST control) | 1.38 fold enrichment (6-mer frequency, TF over GST control) | 1.27 fold enrichment (6-mer frequency, TF over GST control) | 1.29 fold enrichment (6-mer frequency, TF over GST control) | 1.34 fold enrichment (6-mer frequency, TF over GST control) | 1.4 fold enrichment (6-mer frequency, TF over GST control) | 1.32 fold enrichment (6-mer frequency, TF over GST control)

Source: article PMC7862700, “An all-to-all approach to the identification of sequence-specific readers for epigenetic DNA modifications on cytosine”
